{"source": "PubChem BioAssay (NCI)", "note": "The panel holds about 83,000 compounds, 20% with a hit somewhere; the sample as a whole holds those more often.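 Plates (96-well) were seeded with cells, treated with compound at one concentration, and incubated for 48 hours before percent growth was determined.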 The source made the active and inactive calls. The calls were made as follows: active = growth percent below 10; inactive = the rest.", "data": [{"test_system": "CAKI-1 renal", "experiment": "NCI-60 one-dose screen, 48 h (100 = growth as untreated, 0 = no growth, -100 = all killed)", "conditions": "10 µM unless noted", "values": [{"smiles": "C#CCOc1ccc(/C=N\\Nc2nc(-c3ccc(C)cc3)cs2)cc1OC", "growth": "115% (inactive)"}, {"smiles": "C=CCOc1cccc(/C=C2\\SC(=S)N(C3CC(=O)N(c4ccc(Br)cc4)C3=O)C2=O)c1", "note": "(stereo unspecified)", "growth": "104% (inactive)"}, {"smiles": "COc1ccc(S(=O)(=O)NCCCNc2nccc(-c3[nH]c(-c4ccccc4)nc3-c3ccc(Cl)c(O)c3)n2)cc1", "growth": "102% (inactive)"}, {"smiles": "COc1ccc2[nH]cc(-c3csc4nc(-c5ccccc5)cn34)c2c1", "growth": "26.3% (inactive)"}, {"smiles": "COc1ccc(CCOc2cc3c(cc2OC)CCN(C(=O)NCc2cocn2)C3c2ccc(C)cc2C)cc1", "note": "(stereo unspecified)", "growth": "13.2% (inactive)"}, {"smiles": "O=C1C(c2ccccc2)=C(N2CCc3ccccc32)OC1(Cl)Cl", "growth": "4.78% (active)"}, {"smiles": "C[C@H](CCC(=O)NCc1ccc(C(=O)Nc2ccccc2N)cc1)[C@H]1CC[C@H]2[C@@H]3[C@@H](O)C[C@@H]4C[C@H](O)CC[C@]4(C)[C@H]3CC[C@]12C", "growth": "58.4% (inactive)"}, {"smiles": "NC(=O)c1cccc(-n2ccc3cc(NC(=O)Nc4ccc(N5CCOCC5)c(C(F)(F)F)c4)ccc32)n1", "growth": "6.33% (active)"}, {"smiles": "CNC(=O)c1cc(N2CCc3cc(NC(=O)Nc4ccc(Cl)c(C(F)(F)F)c4)ccc32)ccn1", "growth": "53.9% (inactive)"}, {"smiles": "CCOc1ccc(C(=O)Nc2ncc(Cc3ccc(F)cc3)s2)cc1", "growth": "38% (inactive)"}]}, {"test_system": "A498 renal", "experiment": "NCI-60 one-dose screen, 48 h (100 = growth as untreated, 0 = no growth, -100 = all killed)", "conditions": "10 µM unless noted", "values": [{"smiles": "N#Cc1cccc(CN2CCC3=C(C2)C(=O)N(Cc2ccc(Cl)cc2)C2=NCCN23)c1", "growth": "15% (inactive)"}, {"smiles": "COc1ccc(Oc2ccc(/C=N/NC(=O)CSc3nc4ccccc4c(=O)n3-c3ccc(Cl)cc3)cc2)cc1", "growth": "72.9% (inactive)"}, {"smiles": "O=C(NNc1nc2cc(F)c(F)cc2n2c(CN3CC4CNCC4C3)ccc12)c1ncccn1", "note": "(stereo unspecified)", "growth": "18.7% (inactive)"}, {"smiles": "COc1cc(/C=C2\\C(=O)Nc3cc(Cl)ccc32)ccc1OCc1ccc(F)cc1", "growth": "94.2% (inactive)"}, {"smiles": "C#CCOc1ccc(/C=N\\Nc2nc(-c3ccc(C)cc3)cs2)cc1OC", "growth": "81.2% (inactive)"}, {"smiles": "C=CCOc1cccc(/C=C2\\SC(=S)N(C3CC(=O)N(c4ccc(Br)cc4)C3=O)C2=O)c1", "note": "(stereo unspecified)", "growth": "105% (inactive)"}, {"smiles": "COc1ccc(S(=O)(=O)NCCCNc2nccc(-c3[nH]c(-c4ccccc4)nc3-c3ccc(Cl)c(O)c3)n2)cc1", "growth": "116% (inactive)"}, {"smiles": "CCn1c2ccccc2c2cc(-n3nncc3-c3ccccc3)ccc21", "growth": "-0.537% (active)"}, {"smiles": "N#Cc1cccc(CN2CCC3=C(C2)C(=O)N(Cc2ccc(Cl)cc2)C2=NCCCN23)c1", "growth": "15.4% (inactive)"}, {"smiles": "COc1ccc(COc2ccc(/C=C3\\C(=O)Nc4ccccc43)cc2OC)cc1", "growth": "110% (inactive)"}, {"smiles": "O=C(NNc1nc2cc(F)ccc2n2c(CN3CC4CNCC4C3)ccc12)c1cnccn1", "note": "(stereo unspecified)", "growth": "36.9% (inactive)"}, {"smiles": "COc1ccc2[nH]cc(-c3csc4nc(-c5ccccc5)cn34)c2c1", "growth": "-19.7% (active)"}, {"smiles": "COC(=O)C[Se]C(=O)Cc1c(C)n(C(=O)c2ccc(Cl)cc2)c2ccc(OC)cc12", "growth": "70.6% (inactive)"}, {"smiles": "CCOc1ccc(NC2=C(Cl)C(=O)c3nc(C)ccc3C2=O)cc1", "growth": "101% (inactive)"}, {"smiles": "COc1cccc(/C=C(/C)c2ccc3cccc(OC)c3[o+]2)c1O", "growth": "84% (inactive)"}, {"smiles": "NC(N)=Nc1ccc(Oc2cccc(NC(N)=Nc3ccc(Cl)c(C(F)(F)F)c3)c2)cc1", "growth": "54% (inactive)"}, {"smiles": "COc1ccc(CCOc2cc3c(cc2OC)CCN(C(=O)NCc2cocn2)C3c2ccc(C)cc2C)cc1", "note": "(stereo unspecified)", "growth": "-2.94% (active)"}, {"smiles": "O=C1C(c2ccccc2)=C(N2CCc3ccccc32)OC1(Cl)Cl", "growth": "69.2% (inactive)"}, {"smiles": "O=C(NNc1nc2cc(F)ccc2n2c(CN3CCCC3)ccc12)c1cnccn1", "growth": "-1.87% (active)"}, {"smiles": "O=C(NNc1nc2cc(F)cc(F)c2n2cccc12)c1cnccn1", "growth": "11.1% (inactive)"}, {"smiles": "O=C(O)c1ccc(-n2cc(CNc3cc(F)c(F)c(F)c3)c(-c3ccc(F)cc3)n2)cc1", "growth": "97.6% (inactive)"}, {"smiles": "COc1ccc(NC2=C(Cl)C(=O)c3nc(C)ccc3C2=O)cc1OC", "growth": "82.6% (inactive)"}, {"smiles": "O=C(NNc1nc2cc(F)c(F)cc2n2c(CN3CC4CNCC4C3)ccc12)c1cnccn1", "note": "(stereo unspecified)", "growth": "35.1% (inactive)"}, {"smiles": "C[C@H](CCC(=O)NCc1ccc(C(=O)Nc2ccccc2N)cc1)[C@H]1CC[C@H]2[C@@H]3[C@@H](O)C[C@@H]4C[C@H](O)CC[C@]4(C)[C@H]3CC[C@]12C", "growth": "59.5% (inactive)"}, {"smiles": "CC(=O)c1cc(C(=O)c2ccc(Br)cc2)n2cc(C)cc(C)c12", "growth": "76.8% (inactive)"}, {"smiles": "NC(=O)c1cccc(-n2ccc3cc(NC(=O)Nc4ccc(N5CCOCC5)c(C(F)(F)F)c4)ccc32)n1", "growth": "-57.1% (active)"}]}]}
